Measurements taken from PubChem BioAssay (NCATS).
Inconclusive results are not listed. A call without a number means that no potency is given here. Activity calls are given as the source filed them. Unless noted, the call rests on the fitted dose curve; in most records, active means well fitted curve in the direction sought with a large enough effect; inconclusive means small, poorly fitted or top-dose-only effect, or another doubt; inactive means no such curve, though single readings can be large; an effect the other way counts as inactive or inconclusive.

How the values were obtained:
[1] = target: Voltage-gated inwardly rectifying potassium channel KCNH2 (Homo sapiens) (UniProt Q12809); experiment: qHTS Assay for Small Molecule Inhibitors of the Human hERG Channel Activity (AID 588834);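 further: lower thallium flux fluorescence means stronger hERG block; nearly all actives have a fitted effect of over 50% in size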; further: potency means the concentration at half of the fitted maximal effect
In short: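 Concentration-response qHTS measuring drop in thallium-sensitive dye signal. U2OS cells carrying BacMam hERG; compound exposure ~10 min, then stimulation buffer and 2 min read at 1 sec intervals.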

[2] = target: Luciferin 4-monooxygenase (Photinus pyralis) (UniProt P08659); experiment: Biochemical firefly luciferase enzyme assay for NPC (AID 624030);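 further: purified P. pyralis luciferase at 10 nM with luciferin and ATP substrate; series mostly up to about 59 µM; nearly all actives have a fitted effect of over 70% in size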
In short: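 Purified P. pyralis luciferase at 10 nM in 50 mM Tris Acetate (final), luminescence read within 5 minutes of enzyme addition to compounds. Activity normalised to PTC124 versus DMSO; concentration-response curves classed by r2, magnitude and activity.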

[3] = S16 Schwann cell viability assay (CellTiter-Glo assay) (AID 624031);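 further: native untransfected S16 rat Schwann cells; series mostly up to about 58 µM; nearly all actives have a fitted effect of over 70% in size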
In short: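 Counter-screen for cytotoxicity: parental S16 rat Schwann cells lacking the PMP22 reporters, treated 24 h with compound, viability from cellular ATP by CellTiter-Glo luminescence, normalized to DMSO (0%) and no-cell wells.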

[4] = S16 Schwann cell PMP22 intronic element firefly luciferase assay (AID 624032); further: series mostly up to about 58 µM; nearly all actives have a fitted effect of over 30% in size
In short: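 Rat S16 Schwann cells stably carrying firefly luciferase driven by a PMP22 intronic element, in 10% FBS, treated 24 h at 37 C. ONE-Glo luminescence normalized to PTC124 control and DMSO (0%); curves classed by r2, magnitude and activity.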

[5] = S16 Schwann cell PMP22 intronic element beta-lactamase assay (AID 624044; calls by dose curve; further: nearly all actives have a fitted effect of over 15% in size)
In short: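 Rat S16 Schwann cells with beta-Lac driven by a PMP22 intronic element, compound-treated 24 h at 37 °C. LiveBLAzer FRET B/G read: 460 nm normalized to potassium clavulanate vs DMSO; 535 nm FRET as viability; concentration-effect curves classified.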

[6] = qHTS of Trypanosoma Brucei Inhibitors: LOPAC Validation (AID 624147)
In short: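 Activity of T. brucei pyruvate kinase was followed by Kinase-Glo Plus luminescence after the enzyme reacted 45 min at room temperature with 130 uM ADP (final) and substrate. Test compounds were added before ADP at multiple concentrations.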

[7] = target: Glucagon-like peptide 1 receptor (Homo sapiens) (UniProt P43220); experiment: qHTS of GLP-1 Receptor Agonists: LOPAC Validation (AID 624148);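 further: higher luminescence signal means agonism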
In short: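 HEK293 cells stably co-expressing GLP-1R and a cAMP-responsive luciferase reporter, plated 12 hours before compound, then incubated 4-6 hr at 37 deg C. Luminescence read 12 min after detection reagent.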

[8] = qHTS of Nrf2 Activators: LOPAC Validation (AID 624149)
In short: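 Luminescence read-out of ARE-luciferase activation: AREc32_Fluc cells treated with compounds for 24 hr at 37 deg C, then lysed with Steady-Glo for 30 min at room temperature before reading.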

[9] = HTS Assay for Allosteric Antagonists of the Human D2 Dopamine Receptor: Hit Validation in HTRF (AID 624455);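 further: stable D1 dopamine receptor cell line scored for blocking the D1 response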
In short: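 First, antagonism was screened by calcium flux in a force-coupled, inducible Hek293 Trex D2 line challenged with EC80 dopamine. Hits then went into an HTRF assay in cells stably expressing D1, testing inhibition of the D1 response.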

Voltage-gated inwardly rectifying potassium channel KCNH2 (Homo sapiens), sequence (Q12809 whole entry, looked up): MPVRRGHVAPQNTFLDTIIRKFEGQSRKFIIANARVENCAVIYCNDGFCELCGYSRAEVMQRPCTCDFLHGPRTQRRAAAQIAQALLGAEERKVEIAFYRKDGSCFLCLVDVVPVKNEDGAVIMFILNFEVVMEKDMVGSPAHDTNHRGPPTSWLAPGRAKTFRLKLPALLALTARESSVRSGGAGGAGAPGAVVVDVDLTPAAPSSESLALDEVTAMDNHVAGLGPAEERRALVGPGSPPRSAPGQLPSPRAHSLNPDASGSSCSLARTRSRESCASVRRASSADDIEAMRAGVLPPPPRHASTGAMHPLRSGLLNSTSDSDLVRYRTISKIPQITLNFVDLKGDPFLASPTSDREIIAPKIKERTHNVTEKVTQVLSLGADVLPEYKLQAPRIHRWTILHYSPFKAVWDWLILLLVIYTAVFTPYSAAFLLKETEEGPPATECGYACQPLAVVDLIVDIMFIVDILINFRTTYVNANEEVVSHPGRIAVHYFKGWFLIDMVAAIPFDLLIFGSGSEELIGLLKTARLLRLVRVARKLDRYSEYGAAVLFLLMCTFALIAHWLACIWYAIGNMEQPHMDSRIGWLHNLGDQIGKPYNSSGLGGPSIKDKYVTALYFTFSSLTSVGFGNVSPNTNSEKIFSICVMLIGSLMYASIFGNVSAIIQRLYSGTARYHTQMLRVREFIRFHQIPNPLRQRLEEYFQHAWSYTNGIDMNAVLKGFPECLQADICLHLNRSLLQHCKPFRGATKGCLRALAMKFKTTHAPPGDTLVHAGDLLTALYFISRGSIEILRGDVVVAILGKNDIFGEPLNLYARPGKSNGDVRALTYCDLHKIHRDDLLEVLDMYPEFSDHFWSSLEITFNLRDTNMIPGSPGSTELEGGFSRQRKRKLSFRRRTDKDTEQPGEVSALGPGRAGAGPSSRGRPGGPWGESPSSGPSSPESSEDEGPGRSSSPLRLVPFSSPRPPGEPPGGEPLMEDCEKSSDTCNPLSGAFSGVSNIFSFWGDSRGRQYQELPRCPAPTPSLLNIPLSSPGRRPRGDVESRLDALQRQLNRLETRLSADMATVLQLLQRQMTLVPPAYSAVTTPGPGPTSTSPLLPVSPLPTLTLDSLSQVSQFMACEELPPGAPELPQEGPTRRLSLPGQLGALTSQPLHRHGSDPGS
Luciferin 4-monooxygenase (Photinus pyralis), sequence (P08659 whole entry, looked up): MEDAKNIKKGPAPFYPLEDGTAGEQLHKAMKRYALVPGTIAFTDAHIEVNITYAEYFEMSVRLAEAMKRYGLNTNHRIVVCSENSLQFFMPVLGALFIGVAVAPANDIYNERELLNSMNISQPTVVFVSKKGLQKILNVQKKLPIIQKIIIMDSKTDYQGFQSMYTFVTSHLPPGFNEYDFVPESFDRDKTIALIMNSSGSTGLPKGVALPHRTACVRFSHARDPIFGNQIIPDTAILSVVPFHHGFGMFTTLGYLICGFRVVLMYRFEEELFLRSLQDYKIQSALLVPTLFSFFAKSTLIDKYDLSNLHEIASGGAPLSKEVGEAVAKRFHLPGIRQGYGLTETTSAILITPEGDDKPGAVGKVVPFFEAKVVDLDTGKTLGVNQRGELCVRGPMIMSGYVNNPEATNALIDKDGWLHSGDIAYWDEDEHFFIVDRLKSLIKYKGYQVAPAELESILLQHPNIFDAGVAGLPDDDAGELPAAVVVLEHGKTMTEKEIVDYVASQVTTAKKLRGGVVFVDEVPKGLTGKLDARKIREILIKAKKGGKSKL
Glucagon-like peptide 1 receptor (Homo sapiens), sequence (P43220 whole entry, looked up): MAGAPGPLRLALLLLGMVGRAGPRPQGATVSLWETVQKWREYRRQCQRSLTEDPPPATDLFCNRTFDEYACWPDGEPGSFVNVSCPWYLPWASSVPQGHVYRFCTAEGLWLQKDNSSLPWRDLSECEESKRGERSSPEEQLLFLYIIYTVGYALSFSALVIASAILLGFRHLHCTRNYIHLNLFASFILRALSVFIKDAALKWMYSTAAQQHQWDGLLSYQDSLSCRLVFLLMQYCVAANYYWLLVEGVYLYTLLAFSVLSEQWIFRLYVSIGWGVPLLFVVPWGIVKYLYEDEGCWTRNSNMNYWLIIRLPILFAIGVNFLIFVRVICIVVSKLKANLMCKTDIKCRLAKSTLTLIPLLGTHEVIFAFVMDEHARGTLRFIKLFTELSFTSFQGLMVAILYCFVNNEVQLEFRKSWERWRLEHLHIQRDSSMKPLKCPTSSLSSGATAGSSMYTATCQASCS

## O=c1ccc2cc(O[C@@H]3O[C@H](CO)[C@@H](O)[C@H](O)[C@H]3O)c(O)cc2o1
[1]
  Potency: inactive

## CC(=O)O[C@H]1C[C@H](O[C@H]2[C@@H](O)C[C@H](O[C@H]3[C@@H](O)C[C@H](OC4CC[C@@]5(C)[C@H](CC[C@@H]6[C@@H]5CC[C@]5(C)[C@@H](C7=CC(=O)OC7)CC[C@]65O)C4)O[C@@H]3C)O[C@@H]2C)O[C@H](C)[C@H]1O[C@@H]1O[C@H](CO)[C@@H](O)[C@H](O)[C@H]1O (stereo partly drawn)
[1]
  Potency: inactive

## C=CCN1CC[C@]23c4c5ccc(O)c4O[C@H]2[C@@H](O)C=C[C@H]3[C@H]1C5
[1]
  Potency: inactive
[2]
  Potency: inactive
[3]
  Potency: inactive
[4]
  Potency: inactive

## C[C@@H](CO)NC(=O)[C@@H]1C=C2c3cccc4[nH]cc(c34)C[C@H]2N(C)C1
[1]
  Potency: inactive

## C[N+]1(C)[C@@H]2CC(OC(=O)[C@H](CO)c3ccccc3)C[C@H]1[C@H]1O[C@@H]12 (stereo partly drawn)
[1]
  Potency: inactive

## C#CC(C)(O)CC (stereo not drawn)
[1]
  Potency: inactive
[2]
  Potency: inactive
[3]
  Potency: inactive
[4]
  Potency: inactive

## Oc1ccc2c3c1O[C@H]1[C@@H](O)CC[C@@]4(O)[C@@H](C2)N(CC2CCC2)CC[C@]314
[1]
  Potency: inactive

## Cc1cc(C)cc(C(=O)OC2C[C@H]3CC[C@@H](C2)N3C)c1 (stereo partly drawn)
[1]
  Potency: 3.98 µM (active)

## C[C@]12CC[C@H]3[C@@H](CC[C@@]45O[C@@H]4C(O)=C(C#N)C[C@]35C)[C@@H]1CC[C@@H]2O
[1]
  Potency: inactive

## O[C@H]1[C@H]2[C@H](O)CCCN2C[C@H]1O
[1]
  Potency: inactive
[2]
  Potency: inactive
[3]
  Potency: inactive
[4]
  Potency: inactive
[5]
  Potency: inactive

## FC(F)OC(F)(F)C(F)Cl (stereo not drawn)
[1]
  Potency: inactive
[2]
  Potency: inactive
[3]
  Potency: inactive
[4]
  Potency: inactive
[5]
  Potency: inactive

## O=S(=O)(O)c1cc(O)ccc1O
[1]
  Potency: inactive
[2]
  Potency: inactive
[3]
  Potency: inactive
[4]
  Potency: inactive
[5]
  Potency: inactive

## CCCC(C)(COC(N)=O)COC(=O)NC1CC1 (stereo not drawn)
[1]
  Potency: inactive
[3]
  Potency: inactive
[4]
  Potency: inactive
[5]
  Potency: inactive

## N#CC1(N2CCCCC2)CCCCC1
[1]
  Potency: inactive
[2]
  Potency: inactive
[3]
  Potency: inactive
[4]
  Potency: inactive
[5]
  Potency: inactive

## O=C1CC[C@@]2(O)C3Cc4ccc(O)c5c4C2(CCN3CC2CC2)[C@H]1O5 (stereo partly drawn)
[1]
  Potency: 11.2 µM (active)
[2]
  Potency: inactive
[3]
  Potency: inactive
[4]
  Potency: inactive
[5]
  Potency: inactive
[6]
  Potency: inactive
[7]
  outcome: inactive
[8]
  Potency: inactive
[9]
  Potency: inactive
